Assay outcomes deposited in PubChem BioAssay by several laboratories.
FAS-TE inh: FAS thioesterase domain inhibitors, primary screen, biochemical, fluorescence intensity, uHTS | Fatty acid synthase (Homo sapiens), P49327 | actives 0.67% (n = 360,000) | inhibition, % at 15 µM | recombinant FAS-TE, OMFH fluorogenic substrate, fluorescence endpoint | AID 602261, 2012;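 active means compounds whose normalised, plate-corrected inhibition of enzyme fluorescence in the single-dose primary screen is 50% or more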;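 further: 0% = DMSO with enzyme and 100% = substrate without enzyme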
SUMO Mot1 rescue: yeast Mot1-301 growth rescue at high temperature, primary screen, SUMOylation pathway inhibitor project, S. cerevisiae, ATP luminescence, 38.5C | S. cerevisiae Mot1-301 growth rescue; percent above DMSO median, 100 means doubled | actives 1% (n = 320,000) | growth rescue, % at 18.8 µM;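 active means every valid replicate shows activation above 250% relative to neutral control wells; inactive means the rest, any valid replicate at or below 250%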;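 further: OY570 slx delta 5 strain wells were the positive control but not used for scaling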
Calb FLC: C. albicans growth inhibition with fluconazole, primary screen, CaCi-2 strain, Alamar Blue fluorescence | C. albicans CaCi-2 (fluconazole-resistant clinical isolate) + fluconazole, 48 h | AID 1979, 2009 | growth inhibition, % (test concentration not listed) | actives 0.57% (n = 300,000);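 active means growth inhibition above about 58% in most replicates, limit read from the data, passing the limit was not always enough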;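 further: all wells also contain fluconazole at 8 µg/ml as a sub-toxic cotreatment; 0% = median of DMSO wells and 100% = median of geldanamycin control wells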
ATG4B inhibitor: ATG4B protease inhibitors, primary screen, biochemical, fluorescence, uHTS; ATG4B cleavage of LC3-PLA2, NBD-HPC fluorescence, 1 h; inhibition, % at 8.33 µM; actives 0.51% (n = 340,000); in the data active means inhibition above about 40%
Target sequence (Q9Y4P1 whole entry, looked up): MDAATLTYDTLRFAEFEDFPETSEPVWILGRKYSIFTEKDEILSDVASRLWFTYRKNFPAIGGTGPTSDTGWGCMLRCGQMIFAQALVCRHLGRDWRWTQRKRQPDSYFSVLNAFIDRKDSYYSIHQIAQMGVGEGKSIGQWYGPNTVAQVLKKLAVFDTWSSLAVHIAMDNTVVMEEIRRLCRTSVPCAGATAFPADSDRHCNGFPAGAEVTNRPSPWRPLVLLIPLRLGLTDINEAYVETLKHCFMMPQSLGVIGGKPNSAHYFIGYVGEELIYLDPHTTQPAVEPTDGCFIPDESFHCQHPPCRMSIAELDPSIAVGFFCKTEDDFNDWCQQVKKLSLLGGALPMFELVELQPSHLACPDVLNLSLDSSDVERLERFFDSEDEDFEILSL
NadD block: inhibitors of S. aureus NadD, primary screen, biochemical, colorimetric, uHTS; Nicotinate-nucleotide adenylyltransferase NadD (Staphylococcus aureus N315); purified NadD enzyme, colorimetric absorbance read-out; inhibition, % at 20 µM; actives 0.78% (n = 360,000); AID 602399, 2012; in the data active means inhibition above about 26%
An asterisk follows results filed as active; x = no result given. Compounds with a hit are over-represented: about 3.1% of the library has one in this group of screens.

SMILES | FAS-TE inh | SUMO Mot1 rescue | Calb FLC | ATG4B inhibitor | NadD block
O=C(NCCc1ccc(Cl)cc1)Nc1ccc(Cl)cc1 | -1 | -1 | -12 | 4 | -8
CCCCNC(=O)NNC(=O)COc1cccc(C)c1C | -8 | 10 | -5 | 0 | -5
CCN(CC)c1ccc2nc3ccccc3[n+](CC)c2c1 | -1 | -38 | 90* | 8 | 15
CCCNC(=O)Nc1cc(OC)c(OC)cc1Cc1nccc2cc(OC)c(OC)cc12 | -3 | -15 | 4 | -3 | -17
CSc1ncccc1C(=O)OCC(=O)NCc1ccc2c(c1)OCO2 | -5 | 294* | -25 | -1 | -5
Cc1c(Cl)cccc1NC(=S)NCc1ccco1 | 8 | -4 | 3 | 32 | -8
COc1ccccc1/C=C1\SC(=S)N(CC(=O)NC2CCS(=O)(=O)C2)C1=O (configuration not stated) | -2 | -7 | 1 | 4 | 3
Cc1ccccc1COC(=O)CN1C(=O)NC2(CCCC2)C1=O | -4 | 5 | 3 | 0 | 2
Cc1nc(NC(=O)C(C)(C)C)sc1C(=O)Cn1cc(-c2ccc(C(C)(C)C)cc2)nn1 | 3 | x | x | x | 4
O=C(NNC(=O)C12CC3CC(CC(C3)C1)C2)c1cnccn1 | -16 | -5 | 104* | -4 | 0
CCc1ccc(C(O)c2ncc(-c3cccc(C(F)(F)F)c3)[nH]2)cc1 (configuration not stated) | 27 | x | x | x | 6
Cc1cc(C)nc(NC(=O)c2ccc(OC(C)C)cc2)n1 | -10 | 284* | 20 | -5 | -5
CCCCC(CC)CNC(=O)C(Cc1ccccc1)NS(=O)(=O)c1ccc2c(c1)CCC(=O)N2 (configuration not stated) | -3 | -11 | -3 | -15 | -3
COc1cccc(COc2cc3ccccc3nc2C)c1 | 18 | 385 | 100* | -7 | 7
O=C(c1ccccn1)N1CCN(c2cccc(C(F)(F)F)c2)CC1 | -5 | 363* | 5 | 2 | 1
COc1ccccc1OCC(=O)N/N=C/C=C/c1ccc([N+](=O)[O-])o1 | -6 | 11 | 94* | -3 | -2
CC(=O)N=c1c(C#N)cc2c(=O)n3ccccc3nc2n1Cc1ccccc1 | 54* | -11 | -6 | -1 | 5
Cc1cc(C)cc(NC(=O)NCc2c(-c3ccccc3)noc2C)c1 | 2 | 22 | -6 | 17 | -8
O=C(COC(=O)C1CC(=O)N(Cc2ccccc2)C1)c1ccc(F)cc1 (configuration not stated) | -2 | 2 | 6 | -2 | -1
CCOc1ccccc1C(=O)N1CCN(c2cccc(Cl)c2)CC1 | -2 | -10 | -10 | 0 | -16
O=[N+]([O-])c1cc(Cl)cc(/C=N/NC(=S)Nc2ccc(S(=O)(=O)N3CCOCC3)cc2)c1O | 28 | -5 | 109* | 13 | 20
Cc1cc(OCC(=O)N(C)C)c2c(-c3ccccc3)cc(=O)oc2c1 | 9 | 203 | -5 | -9 | 6
COc1cccc(/C=N/Nc2ncnc3scc(-c4ccccc4)c23)c1O | 30 | -2 | 109* | -6 | 16
CC(=O)c1sc(NC(=O)CCS(=O)(=O)c2ccccc2)nc1C | -5 | 10 | 86* | -5 | 0
CC(C)(C)C(=O)NC(=S)NNC(=O)c1sc2ccccc2c1Cl | -3 | -3 | 88* | -20 | -1
O=C(CN1c2ccccc2Sc2ccccc21)N/N=C/c1ccccc1 | 33 | 18 | -3 | 7 | 13
O=C(c1ccc(COc2ccc(Cl)cc2)o1)N1CCN(Cc2ccc3c(c2)OCO3)CC1 | 42 | 402* | -12 | -3 | 2
COc1ccc(S(=O)(=O)Nc2ccc3c(c2)C(=O)N([C@H](C)CO)C[C@H](C)[C@@H](CN(C)C(=O)Nc2ccc(F)cc2)OCCCC[C@H](C)O3)cc1 | 15 | x | x | x | 5
Cc1cc(C)cc(OCC(=O)Nc2ccc(N3CCCC3)cc2)c1 | -16 | 348 | -19 | 13 | 57*
